Assay results as given in PubChem BioAssay AID1159580 (chemical genetic matrix, 2015).
In all, about 5,500 compounds went through this assay and about 2,000 (36%) were called active. Another 18% or so got no clear call; they are omitted. Cut-off read from the data, not from the text of the source: active = normalized growth mostly below about 0.91 (no sharp cut-off); inconclusive = no clear call, values can overlap the other calls; inactive = mostly above about 0.92. The list shows a part of the results.

Test: chemical genetic growth profiling, strain panel (AID 1159580);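 note: tested at 20 µM; growth read once vehicle control cultures reached saturation at 30 °C; 1 = growth at the plate median or of vehicle wells; lower values mean less growth of the strain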
Settings: growth OD

Measured: normalized growth

CCC(C)(C)C(=O)O[C@H]1C[C@@H](C)C=C2C=C[C@H](C)[C@H](CC[C@@H]3C[C@@H](O)CC(=O)O3)[C@H]21
inactive: S. cerevisiae deletion strains, locus YJR075W, strain HOC1, stronger effect = lower value 1 | S. cerevisiae deletion strains, locus YKL009W, strain mrt4, stronger effect = lower value 0.93 | S. cerevisiae deletion strains, locus YKL068W, stronger effect = lower value 1.03 | S. cerevisiae deletion strains, locus YKL085W, strain MDH1 (second series), stronger effect = lower value 1.02 | S. cerevisiae deletion strains, locus YKL085W, strain MDH1, stronger effect = lower value 1.02 | S. cerevisiae deletion strains, locus YKL160W, strain elf1, stronger effect = lower value 0.949 | S. cerevisiae deletion strains, locus YKL190W, strain CNB1, stronger effect = lower value 1.01 | S. cerevisiae deletion strains, locus YKR001C, strain vps1, stronger effect = lower value 1.01 | S. cerevisiae deletion strains, locus YKR026C, strain gcn3, stronger effect = lower value 1.01 | S. cerevisiae deletion strains, locus YKR091W, strain srl3, stronger effect = lower value 1.02 | S. cerevisiae deletion strains, locus YLL001W, strain dnm1, stronger effect = lower value 1 | S. cerevisiae deletion strains, locus YLL026W, stronger effect = lower value 0.981 | S. cerevisiae deletion strains, locus YLL041C, strain sdh2, stronger effect = lower value 1.01 | S. cerevisiae deletion strains, locus YLR027C, strain aat2, stronger effect = lower value 0.976 | S. cerevisiae deletion strains, locus YLR039C, strain RIC1, stronger effect = lower value 1.1 | S. cerevisiae deletion strains, locus YLR058C, strain SHM2, stronger effect = lower value 1.02 | S. cerevisiae deletion strains, locus YLR102C, strain apc9, stronger effect = lower value 1.04 | S. cerevisiae deletion strains, locus YLR113W, strain HOG1, stronger effect = lower value 1.04 | S. cerevisiae deletion strains, locus YLR221C, strain rsa3, stronger effect = lower value 0.909 | S. cerevisiae deletion strains, locus YLR258W, strain gsy2, stronger effect = lower value 0.927 | S. cerevisiae deletion strains, locus YLR262C, strain YPT6 (second series), stronger effect = lower value 1.05 | S. cerevisiae deletion strains, locus YLR262C, strain YPT6, stronger effect = lower value 0.58 | S. cerevisiae deletion strains, locus YLR268W, strain sec22, stronger effect = lower value 0.993 | S. cerevisiae deletion strains, locus YLR330W, strain CHS5, stronger effect = lower value 1 | S. cerevisiae deletion strains, locus YLR342W, strain FKS1 (second series), stronger effect = lower value 1.01 | S. cerevisiae deletion strains, locus YLR342W, strain FKS1, stronger effect = lower value 1 | S. cerevisiae deletion strains, locus YLR357W, strain rsc2, stronger effect = lower value 1.01 | S. cerevisiae deletion strains, locus YLR370C, strain arc18, stronger effect = lower value 1.01 | S. cerevisiae deletion strains, locus YLR371W, strain rom2, stronger effect = lower value 1.04 | S. cerevisiae deletion strains, locus YLR384C, strain iki3, stronger effect = lower value 0.978 | S. cerevisiae deletion strains, locus YLR418C, strain cdc73, stronger effect = lower value 0.856 | S. cerevisiae deletion strains, locus YML016C, strain PPZ1, stronger effect = lower value 1.02 | S. cerevisiae deletion strains, locus YML032C, strain rad52, stronger effect = lower value 1.02 | S. cerevisiae deletion strains, locus YML120C, strain ndi1, stronger effect = lower value 0.987 | S. cerevisiae deletion strains, locus YML124C, strain tub3, stronger effect = lower value 1.04 | S. cerevisiae deletion strains, locus YMR058W, strain fet3, stronger effect = lower value 0.977 | S. cerevisiae deletion strains, locus YMR078C, strain ctf18, stronger effect = lower value 1.04 | S. cerevisiae deletion strains, locus YMR125W, strain sto1, stronger effect = lower value 0.97 | S. cerevisiae deletion strains, locus YMR129W, stronger effect = lower value 1.02 | S. cerevisiae deletion strains, locus YMR205C, strain PFK2, stronger effect = lower value 0.978 | S. cerevisiae deletion strains, locus YMR223W, strain ubp8, stronger effect = lower value 0.991 | S. cerevisiae deletion strains, locus YMR231W, strain pep5, stronger effect = lower value 1 | S. cerevisiae deletion strains, locus YMR263W, strain SAP30, stronger effect = lower value 0.99 | S. cerevisiae deletion strains, locus YNL067W, strain RPL9B, stronger effect = lower value 0.998 | S. cerevisiae deletion strains, locus YNL128W, strain TEP1, stronger effect = lower value 0.979 | S. cerevisiae deletion strains, locus YNL153C, strain GIM3, stronger effect = lower value 0.986 | S. cerevisiae deletion strains, locus YNL183C, strain NPR1, stronger effect = lower value 0.897 | S. cerevisiae deletion strains, locus YNL233W, strain BNI4, stronger effect = lower value 0.947 | S. cerevisiae deletion strains, locus YNL248C, strain rpa49, stronger effect = lower value 0.932 | S. cerevisiae deletion strains, locus YNL250W, strain rad50, stronger effect = lower value 0.988 | S. cerevisiae deletion strains, locus YNL271C, strain bni1, stronger effect = lower value 1.01 | S. cerevisiae deletion strains, locus YNL298W, strain CLA4, stronger effect = lower value 1.03 | S. cerevisiae deletion strains, locus YNL307C, strain MCK1, stronger effect = lower value 0.942 | S. cerevisiae deletion strains, locus YNL322C, strain KRE1 (second series), stronger effect = lower value 1.07 | S. cerevisiae deletion strains, locus YNL322C, strain KRE1, stronger effect = lower value 1.01 | S. cerevisiae deletion strains, locus YNR049C, strain mso1, stronger effect = lower value 1.02 | S. cerevisiae deletion strains, locus YOL006C, strain TOP1, stronger effect = lower value 0.909 | S. cerevisiae deletion strains, locus YOL012C, strain htz1 1.29 | S. cerevisiae deletion strains, locus YOL147C, strain pex11, stronger effect = lower value 1.04 | S. cerevisiae deletion strains, locus YOR001W, strain rrp6, stronger effect = lower value 1.01 | S. cerevisiae deletion strains, locus YOR061W, strain CKA2, stronger effect = lower value 1.01 | S. cerevisiae deletion strains, locus YOR069W, strain VPS5, stronger effect = lower value 0.998 | S. cerevisiae deletion strains, locus YOR080W, strain dia2, stronger effect = lower value 0.971 | S. cerevisiae deletion strains, locus YOR083W, strain WHI5, stronger effect = lower value 0.981 | S. cerevisiae deletion strains, locus YOR106W, strain vam3, stronger effect = lower value 0.931 | S. cerevisiae deletion strains, locus YOR136W, strain idh2, stronger effect = lower value 1.01 | S. cerevisiae deletion strains, locus YOR144C, strain elg1, stronger effect = lower value 1.03 | S. cerevisiae deletion strains, locus YOR184W, strain ser1, stronger effect = lower value 0.944 | S. cerevisiae deletion strains, locus YOR231W, strain MKK1, stronger effect = lower value 0.956 | S. cerevisiae deletion strains, locus YOR290C, strain snf2, stronger effect = lower value 0.991 | S. cerevisiae deletion strains, locus YOR316C, strain cot1, stronger effect = lower value 1.03 | S. cerevisiae deletion strains, locus YPL051W, strain arl3, stronger effect = lower value 0.946 | S. cerevisiae deletion strains, locus YPL055C, strain LGE1, stronger effect = lower value 0.926 | S. cerevisiae deletion strains, locus YPL078C, strain atp4, stronger effect = lower value 0.983 | S. cerevisiae deletion strains, locus YPL240C, strain hsp82, stronger effect = lower value 0.997 | S. cerevisiae deletion strains, locus YPL241C, strain CIN2, stronger effect = lower value 1 | S. cerevisiae deletion strains, locus YPL256C, strain CLN2, stronger effect = lower value 1.02 | S. cerevisiae deletion strains, locus YPR119W, strain clb2, stronger effect = lower value 1.04 | S. cerevisiae deletion strains, locus YPR141C, strain kar3, stronger effect = lower value 1.02 | S. cerevisiae deletion strains, locus YPR163C, strain tif3, stronger effect = lower value 1.01 | S. cerevisiae deletion strains, locus YPR167C, strain met16, stronger effect = lower value 1.03 | S. cerevisiae deletion strains, strain wtn01, stronger effect = lower value 1.03 | S. cerevisiae strains, strain wild type, stronger effect = lower value 0.997
active: S. cerevisiae deletion strains, locus YLR320W, strain mms22, stronger effect = lower value 0.855 | S. cerevisiae deletion strains, locus YMR307W, strain GAS1, stronger effect = lower value 0.554 | S. cerevisiae deletion strains, locus YNL071W, strain lat1, stronger effect = lower value 0.834 | S. cerevisiae deletion strains, locus YNL209W, strain ssb2, stronger effect = lower value 0.88 | S. cerevisiae deletion strains, locus YNR052C, strain pop2, stronger effect = lower value 0.911 | S. cerevisiae deletion strains, locus YOR070C, strain gyp1, stronger effect = lower value 0.845 | S. cerevisiae deletion strains, locus YOR265W, strain rbl2, stronger effect = lower value 0.922 | S. cerevisiae deletion strains, locus YOR270C, strain vph1, stronger effect = lower value 0.57 | S. cerevisiae deletion strains, locus YPL106C, strain sse1, stronger effect = lower value 1.15 [resistant]
